# Assay outcomes from PubChem.
# BAZ2B block: inhibitors of human BAZ2B bromodomain | AlphaScreen BAZ2B-H3K14Ac peptide displacement | Potency, µM (series often up to 114 µM), without a hit: top-dose activity change, negative = inhibition, most hits filed as inhibitors | 360,000 compounds, 4.4% hits | AID 504333; note: % is set by controls: 0 for no effect and ±100 for the full control effect; nearly all actives have a fitted effect of over 60% in size
#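 BAZ2B 50 nM plus b-H3(5-23)K14Ac 50 nM, PBS pH 7.4/0.01% Tween-20, 30 min RT; compound added (max 110 uM), 30 min RT; streptavidin donor/Ni-chelate acceptor beads 10 ug/mL final, 20 min dark; AlphaScreen read.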
# HP1b chromo inh: blocks HP1-beta chromodomain binding to methylated histone tails. AlphaScreen HP1-beta / biotin-H3K9me3 peptide binding. P83916. Potency, µM (titrated, usually from 114 µM), for the others: top-dose activity change, negative = inhibition, usual class: inhibitors. 390,000 compounds, 0.56% hits; note: nearly all actives have a fitted effect of over 70% in size
#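 Compound inhibition of the preformed complex between 50 nM HP1-beta and 50 nM biotinylated H3K9me3 peptide was read by AlphaScreen. Buffer was PBS pH 7.4 with 0.01% Tween-20. Incubations ran 30 min at room temperature, with 10 ug/mL donor/acceptor beads.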
# JMJD2A Tudor inh: JMJD2A Tudor domain (human) inhibition; O75164; AlphaScreen JMJD2A-Tudor / H3K4me3 peptide binding; Potency, µM (series often up to 114 µM), without a hit: top-dose activity change, negative = inhibition, hits mostly inhibitors; 390,000 compounds, 4.4% hits; AID 504339; note: % is set by controls: 0 for no effect and ±100 for the full control effect; nearly all actives have a fitted effect of over 50% in size
# G9a inh: inhibitors of human histone lysine methyltransferase G9a; Potency, µM (titrated, usually from 102 µM), for the others: at the top dose activity, negative = inhibition, actives largely listed as inhibitors; AID 504332; 350,000 compounds, 8.8% hits; G9a H3K9 monomethylation, AlphaScreen, 2 h; note: % is set by controls: 0 for no effect and ±100 for the full control effect; nearly all actives have a fitted effect of over 75% in size
#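 AlphaScreen detection with an anti-monomethyl H3K9 antibody quantified product after a 2 h room-temperature reaction containing 500 nM biotinylated H3K9 peptide, 20 µM SAM and 20 nM enzyme, which had been preincubated 15 min with compound.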
# VDR inh: vitamin D3 receptor (human) inhibition. VDR-SRC2-3 peptide fluorescence polarization, 2 h. Potency, µM, for inactives: max response, negative = inhibition, usual class: inhibitors. 400,000 compounds, 0.93% hits; note: % is set by controls: 0 for no effect and ±100 for the full control effect
#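 Compounds are added to VDR with labelled SRC2-3 coactivator peptide and held 2 h at room temperature. Inhibition of the VDR–peptide interaction is then read as a change in fluorescence polarization.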
# PLK1 PBD block: inhibitors of human PLK1 polo-box domain binding. Plk1 PBD binding of FITC phosphopeptide, fluorescence polarization. Potency, µM, without a hit: max response, negative = inhibition, actives largely listed as inhibitors. 360,000 compounds, 2.8% hits; note: series mostly up to about 57 µM; % is set by controls: 0 for no effect and ±100 for the full control effect; nearly all actives have a fitted effect of over 65% in size
# Target sequence (P53350 whole entry, looked up, the tested form may be a part): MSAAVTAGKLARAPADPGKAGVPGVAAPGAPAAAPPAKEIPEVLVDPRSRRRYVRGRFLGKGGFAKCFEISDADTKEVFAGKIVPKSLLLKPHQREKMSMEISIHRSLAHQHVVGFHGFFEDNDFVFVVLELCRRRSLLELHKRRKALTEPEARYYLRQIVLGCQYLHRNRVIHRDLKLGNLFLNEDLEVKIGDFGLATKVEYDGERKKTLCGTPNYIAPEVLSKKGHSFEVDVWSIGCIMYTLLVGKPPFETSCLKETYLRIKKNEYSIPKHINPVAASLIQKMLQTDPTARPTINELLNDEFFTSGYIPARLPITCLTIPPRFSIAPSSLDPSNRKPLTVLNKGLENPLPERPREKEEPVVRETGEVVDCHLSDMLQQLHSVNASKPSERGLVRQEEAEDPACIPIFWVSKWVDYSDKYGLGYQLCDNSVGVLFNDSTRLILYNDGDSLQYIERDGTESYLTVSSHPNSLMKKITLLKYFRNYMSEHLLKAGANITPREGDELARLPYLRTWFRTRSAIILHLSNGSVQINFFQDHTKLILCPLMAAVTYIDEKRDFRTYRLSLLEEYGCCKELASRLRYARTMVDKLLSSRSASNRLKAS
# The depositor's hits bear a star; u = inconclusive; x = no result given; [ ] = dose if it differs, or a comment. Rows were chosen to be rich in hits. Some 11% of all compounds tested hit in one or more screens of this group. Calls come from the whole dose curve; as a rule, active = well fitted curve in the direction sought with a large enough effect; inconclusive = small, poorly fitted or top-dose-only effect, or another doubt; inactive = no such curve, though single readings can be large; an effect the other way counts as inactive or inconclusive. Potency is the fitted concentration of half-maximal effect.
SMILES,BAZ2B block,HP1b chromo inh,JMJD2A Tudor inh,G9a inh,VDR inh,PLK1 PBD block
NC(=O)CSc1nnc(NC(=O)c2ccc(S(=O)(=O)N3CCCCC3)cc2)s1,6.2%,50.5%,-8.9%,6.31µM*,-2.5%,-17.1%
COc1ccc(OC)c(NC(=O)CC2SC(=Nc3ccc(F)cc3)N(CCC3=CCCCC3)C2=O)c1 (stereo not given),u,5.1%,-24.2%,50.1µM*,-11.3%,-3.3%
COc1ccc2c(c1)Cc1sc(NC(=O)c3ccco3)nc1-2,-43.8%,16.1%,-8.0%,56.2µM*,-15.6%,u
CN(C)S(=O)(=O)c1cc(NC(=O)COC(=O)/C=C/c2ccco2)ccc1Cl,u,u,56.2µM*,u,u,-27.3%
COc1ccc(-c2csc(NC(C)=O)n2)cc1OC,-12.8%,-17.7%,56.2µM*,-13.8%[59 µM],u,26.7µM*
COc1cccc(-n2nnnc2SCC(=O)Nc2ccc(NC(C)=O)cc2)c1,1.2%,2.6%,u,19.2%,-18.3%,23.8µM*
COc1ccc(NC(=O)CN2C(=O)CC(c3ccc(C)c(C)c3)=Nc3ccccc32)cc1OC,-23.7%,18.5%,-33.7%,-26.0%[59 µM],14.3%,x
COc1ccc(S(=O)(=O)N2CCC(C(=O)NCC3CC3)CC2)cc1,1.6%,59.9%,-6.3%,25.3%,18.8%,-19.8%
CC(C)OC(=O)c1ccc(N2CCN(c3ccccc3F)CC2)nc1,31.4%,82.0%,55.5%,126.8%,-5.9%,-14.6%
Cc1ccccc1-c1nn[nH]n1,2.0%,26.4%,-23.0%,-10.1%,-16.9%,-5.3%
CN(C)CCCOc1ccc(Cl)cc1Br,44.7µM*,u,1µM*,30.5%[0.501 µM],7.1%,-5.0%
CCCOc1ccc(C2C(C(=O)c3ccc(C)o3)=C(O)C(=O)N2Cc2ccco2)cc1OCC (stereo not given),u,12.7%,u,x,u,-19.3%
CCCCn1c(N)c(N(Cc2ccccc2OC)C(=O)c2cc(=O)[nH]c3ccccc23)c(=O)[nH]c1=O,33.9%,6.0%,-12.4%,35.5µM*,-0.2%,-0.9%
C/C(=N\NC(=S)NC(C)C)c1ccc2c(c1)OCCO2,u,50.1µM*,u,u,13.1%,-27.3%
C[N+]1(C)CCC(=C2c3ccccc3CC(=O)c3sccc32)CC1,7.08µM*,20.7%,-22.4%,6.31µM*,-20.5%,37.7µM*
Cc1ccc(C(=O)C(C)Oc2ccc3ccc(=O)oc3c2)cc1 (stereo not given),u,42.5%,-13.8%,69.3%,-11.0%,1.7%
CCN1C(=O)[C@@H]2[C@@H](c3ccc(SC4CCCCC4)c(OC)c3)N3CCC[C@@]3(C(=O)OC)[C@@H]2C1=O,u,-9.6%,u,-11.1%[2.33 µM],-3.6%,-7.9%
O=C(NCc1ccco1)c1cc([N+](=O)[O-])ccc1N1CCCCC1,u,-29.6%,u,u,u,23.8µM*
COc1ccccc1CNC(=O)[C@H](Cc1c[nH]c2ccccc12)NC(=O)[C@@H]1Cc2ccccc2CN1,u,26.1%,-27.2%,12.6µM*,5.5%,-7.4%
COCCN(CCOC)Cc1c(O)ccc2c1O/C(=C\c1ccc(C)o1)C2=O,u,-31.4%,-24.7%,1µM*,-4.8%,7.1%
Nc1nc2c(s1)CC(c1ccccc1)CC2 (stereo not given),u,-2.0%,5.5%[11.4 µM],50.1µM*,-13.4%,u
COc1ccc(Cn2c(C(=O)O)c(CNCCc3ccco3)c3ccc(C)cc32)cc1,u,21.7%,-24.8%,u,7.2%,x
COC(=O)c1[nH]c2ccc(F)cc2c1NS(=O)(=O)c1ccc(OC)cc1,-7.7%,35.9%,-12.8%,18.6%,-0.4%,-4.7%
CCOC(=O)NNc1ccccc1,-3.0%,4.2%,-11.0%,x,-23.8%,-12.3%
O=C(/C=C/NCC(=O)c1ccccc1)c1ccc(Br)cc1,-35.0%,22.2%,-31.7%,6.31µM*,-25.4%,-10.8%
